In PubChem BioAssay AID1159580 (chemical genetic matrix, 2015):
Out of some 5,500 compounds screened, about 2,000 (36%) were called active. Not shown: some 18% with an inconclusive outcome. Cut-off read from the data, not from the text of the source: active = normalized growth mostly below about 0.91 (no sharp cut-off); inconclusive = no clear call, values can overlap the other calls; inactive = mostly above about 0.92. The list shows a part of the results.

Experiment: chemical genetic growth profiling, strain panel (AID 1159580);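 note: tested at 20 µM; growth read once vehicle control cultures reached saturation at 30 °C; 1 = growth at the plate median or of vehicle wells; lower values mean less growth of the strain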
Settings: growth OD
[1] = S. cerevisiae deletion strains, locus YAL013W, strain DEP1, stronger effect = lower value
[2] = S. cerevisiae deletion strains, locus YAL040C, strain CLN3, stronger effect = lower value
[3] = S. cerevisiae deletion strains, locus YER002W, strain NOP16, stronger effect = lower value
[4] = S. cerevisiae deletion strains, locus YGR078C, strain PAC10, stronger effect = lower value
[5] = S. cerevisiae deletion strains, locus YNL153C, strain GIM3, stronger effect = lower value
[6] = S. cerevisiae deletion strains, locus YNL175C, strain NOP13, stronger effect = lower value
[7] = S. cerevisiae deletion strains, locus YNL197C, strain WHI3, stronger effect = lower value
[8] = S. cerevisiae deletion strains, locus YNL224C, strain SQS1, stronger effect = lower value
[9] = S. cerevisiae deletion strains, locus YOR083W, strain WHI5 (second series), stronger effect = lower value
[10] = S. cerevisiae deletion strains, locus YBR229C, strain ROT2, stronger effect = lower value
[11] = S. cerevisiae deletion strains, locus YDL101C, strain DUN1, stronger effect = lower value
[12] = S. cerevisiae deletion strains, locus YDR150W, strain NUM1, stronger effect = lower value
[13] = S. cerevisiae deletion strains, locus YEL061C, strain CIN8, stronger effect = lower value
[14] = S. cerevisiae deletion strains, locus YHR030C, strain SLT2, stronger effect = lower value
[15] = S. cerevisiae deletion strains, locus YJR043C, strain POL32, stronger effect = lower value
[16] = S. cerevisiae deletion strains, locus YJR075W, strain HOC1, stronger effect = lower value
[17] = S. cerevisiae deletion strains, locus YLR039C, strain RIC1, stronger effect = lower value
[18] = S. cerevisiae deletion strains, locus YLR262C, strain YPT6, stronger effect = lower value
[19] = S. cerevisiae deletion strains, locus YMR263W, strain SAP30, stronger effect = lower value
[20] = S. cerevisiae deletion strains, locus YNL322C, strain KRE1, stronger effect = lower value
[21] = S. cerevisiae deletion strains, locus YPL241C, strain CIN2, stronger effect = lower value

Measured: normalized growth

Cc1cccc(C)c1NC(=O)C[N+](C)(C)C
inactive: [1] 1.03 | [2] 0.995 | S. cerevisiae deletion strains, locus YCL061C, strain MRC1 (second series), stronger effect = lower value 1 | S. cerevisiae deletion strains, locus YDR363W, strain ESC2, stronger effect = lower value 1.01 | [3] 1.01 | [4] 0.984 | S. cerevisiae deletion strains, locus YGR229C, strain SMI1, stronger effect = lower value 1 | [5] 1.01 | [6] 0.993 | [7] 0.989 | [8] 1.01 | [9] 1.02

CN1C2CCC1CC(=NO)C2
inactive: [1] 0.993 | [10] 0.982 | [11] 1.02 | [12] 0.991 | [13] 0.997 | [4] 1 | [14] 1.07 | S. cerevisiae deletion strains, locus YHR087W, strain rtc3, stronger effect = lower value 0.993 | S. cerevisiae deletion strains, locus YJL187C, strain SWE1, stronger effect = lower value 0.989 | [15] 0.986 | [16] 0.984 | S. cerevisiae deletion strains, locus YKL190W, strain CNB1, stronger effect = lower value 0.994 | [17] 0.998 | S. cerevisiae deletion strains, locus YLR058C, strain SHM2 (second series), stronger effect = lower value 0.983 | S. cerevisiae deletion strains, locus YLR085C, strain ARP6, stronger effect = lower value 1.02 | [18] 0.997 | S. cerevisiae deletion strains, locus YML094W, strain GIM5, stronger effect = lower value 1.01 | S. cerevisiae deletion strains, locus YMR219W, strain ESC1, stronger effect = lower value 1.01 | [19] 0.986 | [5] 1.03 | S. cerevisiae deletion strains, locus YNL298W, strain CLA4 (second series), stronger effect = lower value 1.03 | [20] 1 | S. cerevisiae deletion strains, locus YNR030W, strain Alg12, stronger effect = lower value 0.986 | S. cerevisiae deletion strains, locus YPL055C, strain LGE1, stronger effect = lower value 0.984 | [21] 0.975 | S. cerevisiae deletion strains, locus YPR135W, strain CTF4, stronger effect = lower value 1.03

CO[C@@]1(NC(=O)CSCC#N)C(=O)N2C(C(=O)O)=C(CSc3nnnn3C)CS[C@@H]21
inactive: [2] 1.01 | [3] 0.986 | [4] 1 | [16] 1 | [6] 0.995 | [7] 1 | [8] 1 | [9] 1 | [21] 1

CCCc1occc(=O)c1/C=C/O
inactive: [1] 0.98 | S. cerevisiae deletion strains, locus YBR021W, strain FUR4, stronger effect = lower value 0.999 | [10] 0.987 | S. cerevisiae deletion strains, locus YCL029C, strain bik1, stronger effect = lower value 0.97 | S. cerevisiae deletion strains, locus YDL035C, strain GPR1, stronger effect = lower value 0.981 | S. cerevisiae deletion strains, locus YDL074C, strain BRE1, stronger effect = lower value 1.01 | [11] 0.982 | S. cerevisiae deletion strains, locus YDL134C, strain PPH21, stronger effect = lower value 0.939 | S. cerevisiae deletion strains, locus YDL185W, strain tfp1, stronger effect = lower value 0.97 | S. cerevisiae deletion strains, locus YDL192W, strain arf1, stronger effect = lower value 0.923 | S. cerevisiae deletion strains, locus YDR101C, strain arx1, stronger effect = lower value 0.943 | [12] 0.983 | S. cerevisiae deletion strains, locus YDR162C, strain NBP2, stronger effect = lower value 0.927 | S. cerevisiae deletion strains, locus YDR318W, strain mcm21, stronger effect = lower value 0.942 | S. cerevisiae deletion strains, locus YDR388W, stronger effect = lower value 0.964 | [13] 0.98 | S. cerevisiae deletion strains, locus YER110C, stronger effect = lower value 0.963 | S. cerevisiae deletion strains, locus YER155C, strain BEM2, stronger effect = lower value 0.967 | S. cerevisiae deletion strains, locus YER167W, strain BCK2, stronger effect = lower value 0.936 | S. cerevisiae deletion strains, locus YGL078C, strain dbp3, stronger effect = lower value 1 | S. cerevisiae deletion strains, locus YGL086W, strain mad1, stronger effect = lower value 0.979 | S. cerevisiae deletion strains, locus YGL248W, strain PDE1, stronger effect = lower value 0.949 | [4] 0.964 | S. cerevisiae deletion strains, locus YGR135W, strain pre9, stronger effect = lower value 0.948 | S. cerevisiae deletion strains, locus YGR252W, strain gcn5, stronger effect = lower value 0.925 | [14] 0.986 | S. cerevisiae deletion strains, locus YHR079C, strain IRE1 (second series), stronger effect = lower value 0.959 | S. cerevisiae deletion strains, locus YHR094C, strain hxt1, stronger effect = lower value 0.957 | S. cerevisiae deletion strains, locus YHR129C, strain ARP1, stronger effect = lower value 0.974 | S. cerevisiae deletion strains, locus YHR200W, strain rpn10, stronger effect = lower value 0.95 | S. cerevisiae deletion strains, locus YIL066C, strain RNR3, stronger effect = lower value 0.97 | S. cerevisiae deletion strains, locus YIL073C, strain SPO22, stronger effect = lower value 0.992 | S. cerevisiae deletion strains, locus YIL125W, strain kgd1, stronger effect = lower value 0.964 | S. cerevisiae deletion strains, locus YIR030C, strain dcg1, stronger effect = lower value 0.955 | S. cerevisiae deletion strains, locus YJL095W, strain BCK1, stronger effect = lower value 0.909 | S. cerevisiae deletion strains, locus YJL134W, strain LCB3, stronger effect = lower value 0.984 | S. cerevisiae deletion strains, locus YJL168C, strain set2, stronger effect = lower value 0.987 | S. cerevisiae deletion strains, locus YJL187C, strain SWE1 (second series), stronger effect = lower value 0.963 | [15] 0.943 | [16] 0.945 | S. cerevisiae deletion strains, locus YKL009W, strain mrt4, stronger effect = lower value 1.02 | S. cerevisiae deletion strains, locus YKL068W, stronger effect = lower value 0.972 | S. cerevisiae deletion strains, locus YKL085W, strain MDH1 (second series), stronger effect = lower value 0.96 | S. cerevisiae deletion strains, locus YKL085W, strain MDH1, stronger effect = lower value 0.96 | [17] 0.929 | S. cerevisiae deletion strains, locus YLR058C, strain SHM2, stronger effect = lower value 0.973 | S. cerevisiae deletion strains, locus YLR102C, strain apc9, stronger effect = lower value 0.966 | [18] 0.922 | S. cerevisiae deletion strains, locus YLR268W, strain sec22, stronger effect = lower value 0.98 | S. cerevisiae deletion strains, locus YLR330W, strain CHS5, stronger effect = lower value 0.969 | S. cerevisiae deletion strains, locus YLR342W, strain FKS1 (second series), stronger effect = lower value 0.982 | S. cerevisiae deletion strains, locus YLR371W, strain rom2, stronger effect = lower value 0.964 | S. cerevisiae deletion strains, locus YLR418C, strain cdc73, stronger effect = lower value 0.872 | S. cerevisiae deletion strains, locus YML016C, strain PPZ1, stronger effect = lower value 0.97 | S. cerevisiae deletion strains, locus YML032C, strain rad52, stronger effect = lower value 0.925 | S. cerevisiae deletion strains, locus YML124C, strain tub3, stronger effect = lower value 0.954 | S. cerevisiae deletion strains, locus YMR078C, strain ctf18, stronger effect = lower value 0.931 | S. cerevisiae deletion strains, locus YMR223W, strain ubp8, stronger effect = lower value 0.969 | [19] 0.975 | S. cerevisiae deletion strains, locus YMR307W, strain GAS1, stronger effect = lower value 0.94 | S. cerevisiae deletion strains, locus YNL067W, strain RPL9B, stronger effect = lower value 0.962 | S. cerevisiae deletion strains, locus YNL233W, strain BNI4, stronger effect = lower value 0.962 | S. cerevisiae deletion strains, locus YNL250W, strain rad50, stronger effect = lower value 0.975 | S. cerevisiae deletion strains, locus YNL271C, strain bni1, stronger effect = lower value 0.972 | S. cerevisiae deletion strains, locus YNL298W, strain CLA4, stronger effect = lower value 0.976 | S. cerevisiae deletion strains, locus YNL307C, strain MCK1, stronger effect = lower value 0.956 | [20] 0.986 | S. cerevisiae deletion strains, locus YNR052C, strain pop2, stronger effect = lower value 0.993 | S. cerevisiae deletion strains, locus YOL006C, strain TOP1, stronger effect = lower value 0.854 | S. cerevisiae deletion strains, locus YOL012C, strain htz1 1.14 | S. cerevisiae deletion strains, locus YOL147C, strain pex11, stronger effect = lower value 0.983 | S. cerevisiae deletion strains, locus YOR061W, strain CKA2, stronger effect = lower value 0.998 | S. cerevisiae deletion strains, locus YOR069W, strain VPS5, stronger effect = lower value 0.974 | S. cerevisiae deletion strains, locus YOR136W, strain idh2, stronger effect = lower value 0.985 | S. cerevisiae deletion strains, locus YOR144C, strain elg1, stronger effect = lower value 0.962 | S. cerevisiae deletion strains, locus YOR184W, strain ser1, stronger effect = lower value 0.922 | S. cerevisiae deletion strains, locus YOR316C, strain cot1, stronger effect = lower value 0.964 | [21] 0.979 | S. cerevisiae deletion strains, locus YPR119W, strain clb2, stronger effect = lower value 0.964 | S. cerevisiae deletion strains, locus YPR141C, strain kar3, stronger effect = lower value 0.946 | S. cerevisiae deletion strains, locus YPR163C, strain tif3, stronger effect = lower value 0.986 | S. cerevisiae deletion strains, locus YPR167C, strain met16, stronger effect = lower value 0.958 | S. cerevisiae deletion strains, strain wtn01, stronger effect = lower value 0.995 | S. cerevisiae strains, strain wild type, stronger effect = lower value 0.968
active: S. cerevisiae deletion strains, locus YDR502C, strain sam2, stronger effect = lower value 0.913 | S. cerevisiae deletion strains, locus YKR001C, strain vps1, stronger effect = lower value 0.85
